Records with an inconclusive call do not appear. Unmarked numbers belong to inactive results. Calls come from the whole dose curve; as a rule, active = well fitted inhibition curve with a large enough effect; inconclusive = small, poorly fitted or top-dose-only effect; inactive = flat fitted curve, though single readings scatter.
Biological target: Voltage-gated inwardly rectifying potassium channel KCNH2 (Homo sapiens) (UniProt Q12809)
Test: qHTS Assay for Small Molecule Inhibitors of the Human hERG Channel Activity (AID 588834);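 note: top concentration of the series differs between compounds; % is set by controls: 0 for no effect and ±100 for the full control effect; lower thallium flux fluorescence means stronger hERG block; nearly all actives have a fitted effect of over 50% in size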
Conditions: U2OS BacMam hERG, FluxOR thallium flux fluorescence; series mostly up to 46.1 µM; activity change, negative = inhibition: at the top concentration
Summary of the method: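 U2OS cells BacMam-transduced with hERG, 2000 cells/well, compound ~10 min at 37 °C before stimulation buffer. FluxOR thallium flux fluorescence read kinetically on FDSS; decrease indicates block; AC50 from Hill fits.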

Sequence of Voltage-gated inwardly rectifying potassium channel KCNH2 (Homo sapiens) (Q12809 whole entry, looked up): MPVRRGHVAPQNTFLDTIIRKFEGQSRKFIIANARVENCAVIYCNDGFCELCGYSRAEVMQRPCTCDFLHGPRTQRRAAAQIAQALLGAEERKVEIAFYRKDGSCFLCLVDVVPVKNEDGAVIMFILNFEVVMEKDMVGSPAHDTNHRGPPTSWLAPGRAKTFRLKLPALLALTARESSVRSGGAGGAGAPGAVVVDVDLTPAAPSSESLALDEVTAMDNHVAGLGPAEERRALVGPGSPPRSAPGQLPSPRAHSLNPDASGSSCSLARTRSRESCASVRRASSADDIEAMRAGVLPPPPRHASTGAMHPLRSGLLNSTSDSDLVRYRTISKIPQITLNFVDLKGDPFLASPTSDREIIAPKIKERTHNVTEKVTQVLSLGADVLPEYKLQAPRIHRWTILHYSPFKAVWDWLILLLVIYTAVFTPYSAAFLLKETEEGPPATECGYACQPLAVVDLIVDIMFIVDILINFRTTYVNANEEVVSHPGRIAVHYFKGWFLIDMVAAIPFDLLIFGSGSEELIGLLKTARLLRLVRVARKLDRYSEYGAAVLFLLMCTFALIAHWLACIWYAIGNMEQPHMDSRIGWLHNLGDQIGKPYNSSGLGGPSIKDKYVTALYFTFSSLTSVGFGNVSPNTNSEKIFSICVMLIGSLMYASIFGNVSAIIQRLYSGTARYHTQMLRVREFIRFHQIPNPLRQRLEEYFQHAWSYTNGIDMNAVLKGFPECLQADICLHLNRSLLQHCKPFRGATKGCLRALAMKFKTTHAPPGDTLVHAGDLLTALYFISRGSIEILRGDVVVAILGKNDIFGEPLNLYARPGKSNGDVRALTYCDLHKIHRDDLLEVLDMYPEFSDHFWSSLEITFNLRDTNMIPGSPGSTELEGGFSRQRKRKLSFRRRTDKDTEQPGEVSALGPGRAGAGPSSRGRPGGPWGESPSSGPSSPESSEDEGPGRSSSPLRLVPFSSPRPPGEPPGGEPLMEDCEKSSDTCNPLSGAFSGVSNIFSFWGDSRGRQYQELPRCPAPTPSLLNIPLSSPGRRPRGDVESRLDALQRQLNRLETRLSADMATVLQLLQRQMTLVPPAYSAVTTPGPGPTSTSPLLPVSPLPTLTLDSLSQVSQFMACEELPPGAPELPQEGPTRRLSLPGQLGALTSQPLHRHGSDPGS

Row | SMILES | activity change, negative = inhibition
1 | CC(=O)OCC(=O)[C@@]12OC(C)(C)O[C@@H]1C[C@H]1[C@@H]3C[C@H](F)C4=CC(=O)C=C[C@]4(C)[C@@]3(F)[C@@H](O)C[C@@]12C | -4.35% [at 20.6 µM]
2 | CC1(C)O[C@@H]2C[C@H]3[C@@H]4C[C@H](F)C5=CC(=O)CC[C@]5(C)[C@H]4[C@@H](O)C[C@]3(C)[C@]2(C(=O)CO)O1 | -7.69% [at 20.6 µM]
3 | C/C=C/c1ccc(OC)cc1 | -8.76%

Biological target: Luciferin 4-monooxygenase (Photinus pyralis) (UniProt P08659)
Test: Biochemical firefly luciferase enzyme assay for NPC (AID 624030);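 note: purified P. pyralis luciferase at 10 nM with luciferin and ATP substrate; 0% = DMSO and -100% = full luciferase inhibition by PTC124 control; nearly all actives have a fitted effect of over 70% in size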
Conditions: purified P. pyralis luciferase, luminescence, 5 min; series mostly up to 58.6 µM; activity change, negative = inhibition: at the top concentration
Summary of the method: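 Counter-screen for direct inhibition of the luciferase enzyme by approved-drug library compounds, run at 10 nM enzyme in 50 mM Tris acetate (final). Luminescence was read within 5 min of enzyme-buffer addition and normalized to PTC124 versus DMSO (0%).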

Sequence of Luciferin 4-monooxygenase (Photinus pyralis) (P08659 whole entry, looked up): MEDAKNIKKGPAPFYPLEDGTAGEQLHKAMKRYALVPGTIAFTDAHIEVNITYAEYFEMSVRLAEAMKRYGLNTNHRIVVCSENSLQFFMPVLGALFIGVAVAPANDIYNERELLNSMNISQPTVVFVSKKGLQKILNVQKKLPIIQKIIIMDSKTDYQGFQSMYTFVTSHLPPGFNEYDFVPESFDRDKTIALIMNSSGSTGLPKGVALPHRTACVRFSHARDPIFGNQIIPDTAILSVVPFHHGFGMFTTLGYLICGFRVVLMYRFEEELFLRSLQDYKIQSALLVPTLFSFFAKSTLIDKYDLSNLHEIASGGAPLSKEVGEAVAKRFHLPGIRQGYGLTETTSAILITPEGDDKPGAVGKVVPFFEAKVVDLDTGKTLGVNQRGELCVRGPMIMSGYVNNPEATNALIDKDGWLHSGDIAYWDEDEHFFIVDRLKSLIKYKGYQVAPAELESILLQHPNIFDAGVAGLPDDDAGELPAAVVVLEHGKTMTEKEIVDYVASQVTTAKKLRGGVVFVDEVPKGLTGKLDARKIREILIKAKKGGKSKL

Row | SMILES | activity change, negative = inhibition
4 | O=c1c(-c2ccccc2)c1-c1ccccc1 | -11.4%
5 | Nc1ccc(C(=O)Nc2ccccc2N)cc1 | -13.4%
6 | Cc1cc(N)c2cc(NC(=O)Nc3ccc4nc(C)cc(N)c4c3)ccc2n1 | 9.68%
7 | CCCCCCCCCCCCCCNCCO | -4.71%
8 | CC(=O)Nc1c(I)cc(I)c(C(=O)O)c1I | -2.41%
9 | CCn1cc(C(=O)O)c(=O)c2cnc(N3CCCC3)nc21 | 5.18% [at 24.9 µM]
10 | Cc1cc(O)c(C(C)C)cc1Cl | -0.795%

Source: PubChem BioAssay (NCATS)
